Reference: the supplement of paper PMC10933113
Where a name gives a salt, the structure may show the parent alone. ± gives the uncertainty stated by the source.

Test system: THP-1
Assay: CD54 surface expression induction over DMSO control (% over DMSO); higher = stronger dendritic cell activation
Details: exposure time: 24 h
Description: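 hCLAT-like CD54 and CD86 surface expression on THP1 cells after 24 h exposure at a single concentration (highest non-cytotoxic concentration, or 100-200 µM if not cytotoxic). Flow cytometry (iQue) was run on 5,000 live cells.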

Q: For `O=C(/C=C/C=C/c1ccc2c(c1)OCO2)N1CCCCC1` [Piperine] (100 µM), which “CD54 surface expression induction” value is on record?
A: 0.08 ± 0.77

Q: `CO[C@@]12[C@H](COC(N)=O)C3=C(C(=O)C(C)=C(N)C3=O)N1C[C@@H]1N[C@@H]12` [Mitomycin C] (100 µM) was tested. Which “CD54 surface expression induction” value did it give?
A: 55.6 ± 52

Q: Which “CD54 surface expression induction” value does the source give for `CCCCCCCCCCCCN(CCO)CCO` [Lauryldiethanolamine] (10 µM) here?
A: -10.1 ± 4.7

Q: For `O=CC(=O)c1ccccc1` [Phenyl glyoxal] (100 µM), which “CD54 surface expression induction” value is on record?
A: -5.43 ± 7.7

Q: `CCOc1ccc2nc3cc(N)ccc3c(N)c2c1` [Ethacridine lactate monohydrate] (200 µM) was tested. Which “CD54 surface expression induction” value did it give?
A: -29.7 ± 6.5

Q: How did the “CD54 surface expression induction” value turn out when `CCC(=O)C=Cc1ccc(OC)cc1` [1-(4-Methoxyphenyl)-1-pentene-3-one] (200 µM) was run?
A: -15.2 ± 1.7

Q: `C=CC(C)(CCC=C(C)C)OC(=O)CC(C)C` (stereo not given) [Linalyl isovalerate] (200 µM) was tested. Which “CD54 surface expression induction” value did it give?
A: 16.3 ± 11

Q: Which “CD54 surface expression induction” value does the source give for `Sc1nc2ccccc2s1` [2-Mercaptobenzothiazole] (100 µM) here?
A: -13.7 ± 14

Q: For `S=C(NC1CCCCC1)NC1CCCCC1` [N,N'-Dicyclohexylthiourea] (10 µM), which “CD54 surface expression induction” value is on record?
A: -7.65 ± 5.2

Q: How did the “CD54 surface expression induction” value turn out when `N=C1C=CC(=C(c2ccc(N)cc2)c2ccc(N)cc2)C=C1` [C.I. Basic Red 9 monohydrochloride] (10 µM) was run?
A: 10.7 ± 6.1

Q: Which “CD54 surface expression induction” value does the source give for `CCCOc1ccc2[nH]c(NC(=O)OC)nc2c1` [Oxibendazole] (100 µM) here?
A: -37.7 ± 6.7

Q: `CC(C)(C)c1ccc(C(=O)CCCCl)cc1` [4'-Tert-butyl-4-chlorobutyrophenone] (100 µM) was tested. Which “CD54 surface expression induction” value did it give?
A: -1.36 ± 1.9

Q: With `Cc1cccc(N(C)C(=S)Oc2ccc3c(c2)C2CCC3C2)c1` (stereo not given) [Tolciclate] (100 µM) as the compound, how does the “CD54 surface expression induction” value read?
A: 1.18 ± 1.2

Q: `CCOC(=O)CCC(=O)OCC` [Diethyl butanedioate] (200 µM) was tested. Which “CD54 surface expression induction” value did it give?
A: -4.24 ± 4.1

Q: Which “CD54 surface expression induction” value does the source give for `O=C(O)c1cn(C2CC2)c2cc(N3CCNCC3)c(F)cc2c1=O` [Ciprofloxacin] (100 µM) here?
A: -14.9 ± 5.8

Q: `O=C1c2cccc(O)c2C(=O)c2c(O)cccc21` [Danthron] (100 µM) was tested. Which “CD54 surface expression induction” value did it give?
A: 16.5 ± 0.49

Q: `CN(C)c1ccc(SC#N)cc1` [4-(Dimethylamino)phenylthiocyanate] (10 µM) was tested. Which “CD54 surface expression induction” value did it give?
A: -9.74 ± 4.1

Q: How did the “CD54 surface expression induction” value turn out when `CCCCC1C(=O)N(c2ccccc2)N(c2ccc(O)cc2)C1=O` (stereo not given) [Oxyphenbutazone] (10 µM) was run?
A: 2.37 ± 6.7

Q: For `Cc1ccc(O)c2ncccc12` [Tiliquinol] (10 µM), which “CD54 surface expression induction” value is on record?
A: 26.6 ± 6.2

Q: How did the “CD54 surface expression induction” value turn out when `O=C1c2ccccc2C(=O)C1c1ccc2ccccc2n1` [D & C Yellow II] (10 µM) was run?
A: -4.43 ± 3.6

Q: With `Cc1cc(C2(c3cc(C)c(O)cc3C)OS(=O)(=O)c3ccccc32)c(C)cc1O` [p-Xylenol blue] (200 µM) as the compound, how does the “CD54 surface expression induction” value read?
A: 8.91 ± 6.7

Q: For `O=[N+]([O-])c1cc(Cl)c(Cl)c(Cl)c1Cl` [2,3,4,5-Tetrachloronitrobenzene] (10 µM), which “CD54 surface expression induction” value is on record?
A: -4.73 ± 2.7

Q: `Cc1c2ccccc2c(C)c2c1ccc1ccccc12` [7,12-Dimethylbenzanthracene] (10 µM) was tested. Which “CD54 surface expression induction” value did it give?
A: -22 ± 12

Q: Which “CD54 surface expression induction” value does the source give for `C#CCN(C)CCCOc1ccc(Cl)cc1Cl` [Clorgyline hydrochloride] (100 µM) here?
A: -7.99 ± 0.71

Q: Which “CD54 surface expression induction” value does the source give for `CCc1oc2ccccc2c1C(=O)c1cc(I)c(O)c(I)c1` [Benziodarone] (100 µM) here?
A: -0.07 ± 0.74

Q: `Oc1ccc2ccccc2c1N=Nc1ccccc1` [C.I. Solvent Yellow 14] (200 µM) was tested. Which “CD54 surface expression induction” value did it give?
A: -0.27 ± 5.9

Q: Which “CD54 surface expression induction” value does the source give for `CNc1ccc(O)cc1` [4-(Methylamino)phenol Sulfate] (10 µM) here?
A: 17.6 ± 8.6

Q: Which “CD54 surface expression induction” value does the source give for `CC(=O)C1(C)CC2=C(CCCC2(C)C)CC1C` (stereo not given) (100 µM) here?
A: 4.57 ± 4.8

Q: How did the “CD54 surface expression induction” value turn out when `CN(C)c1ccc(C(=C2C=CC(=[N+](C)C)C=C2)c2ccccc2)cc1` [Malachite green oxalate*] (10 µM) was run?
A: 132 ± 20

Q: How did the “CD54 surface expression induction” value turn out when `Cc1ccc(O)c(-n2nc3ccccc3n2)c1` [2-(2H-Benzotriazol-2-yl)-4-methylphenol] (100 µM) was run?
A: 3.46 ± 3.3

Q: For `O=C(Nc1ccccc1)c1cc([N+](=O)[O-])ccc1Cl` [2-Chloro-5-nitro-N-phenylbenzamide] (200 µM), which “CD54 surface expression induction” value is on record?
A: 4.72 ± 3.4

Q: With `CO[C@@H]1[C@H](OC(=O)/C=C/C=C/C=C/C=C/C(=O)O)CC[C@]2(CO2)[C@H]1[C@@]1(C)O[C@@H]1CC=C(C)C` [Fumagillin] (100 µM) as the compound, how does the “CD54 surface expression induction” value read?
A: 4.2 ± 4.4

Q: How did the “CD54 surface expression induction” value turn out when `Nc1nnc(-c2ccc([N+](=O)[O-])o2)o1` [2-Amino-5-(5-nitro-2-furyl)-1,3,4-oxadiazole] (10 µM) was run?
A: -7.68 ± 3.2

Q: How did the “CD54 surface expression induction” value turn out when `CCCCCCCCCCC=CC1CC(=O)OC1=O` (stereo not given) [3-(Dodecenyl)dihydro-2,5-furandione] (200 µM) was run?
A: 16 ± 37

Q: For `CC(C(=O)O)c1ccc(/C=C2\CCCCC2=O)cc1` (stereo not given) [Pelubiprofen] (100 µM), which “CD54 surface expression induction” value is on record?
A: -1.67 ± 0.26

Q: Which “CD54 surface expression induction” value does the source give for `C/C=C/C=C/C=O` [2,4-Hexadienal] (200 µM) here?
A: 9.31 ± 6.7

Q: `Oc1c(I)cc(Cl)c2cccnc12` [Clioquinol] (100 µM) was tested. Which “CD54 surface expression induction” value did it give?
A: 141 ± 67

Q: Which “CD54 surface expression induction” value does the source give for `C/C=C1\C(=O)C[C@H]2[C@@H]3CCC4=CC(=O)CC[C@]4(C)[C@H]3CC[C@]12C` [Guggulsterone Z] (100 µM) here?
A: -3.76 ± 3.3

Q: For `O=C(O)Cn1c(C(=O)Nc2nc(-c3ccccc3Cl)cs2)cc2ccccc21` [Lintitript] (100 µM), which “CD54 surface expression induction” value is on record?
A: 1.24 ± 1.1

Q: Which “CD54 surface expression induction” value does the source give for `O=C(O)Cc1cc(I)c(Oc2cc(I)c(O)c(I)c2)c(I)c1` [Tetrac] (100 µM) here?
A: 8.45 ± 9.3
